These results are taken from PubChem BioAssay (NCI).

Some test systems named below: DU-145 prostate; K-562 leukemia; MALME-3M melanoma; MDA-MB-231 breast; RXF 393 renal; SF-268 CNS; SF-295 CNS; SF-539 CNS; UACC-257 melanoma; M14 melanoma.
Assay in all cases: NCI-60 one-dose screen, 48 h (100 = growth as untreated, 0 = no growth, -100 = all killed)
Details in all cases: 10 µM unless noted

The structures appear in SMILES notation. This is part of a sample that, as a whole, favours compounds with a hit. Of some 83,000 tested, about 20% had one in any assay.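 Each cell line was grown in a 96-well plate and treated with one concentration of compound for 48 hours. Values below 10 were considered active.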 A number with no mark means an inactive call. The source made the active and inactive calls.

`COC(=O)c1ccc2c(c1)n(Cc1ccc3ccccc3c1)c[n+]2Cc1ccc2ccccc2c1`: the growth with DU-145 prostate is 72.5%; with K-562 leukemia it was 20.6%; in the assay with MALME-3M melanoma, -4.4% (active); with MDA-MB-231 breast, 28.5%; in the assay with RXF 393 renal, 69.3%; in the assay on SF-268 CNS, 40.9%. The growth is 58.7% with SF-295 CNS, 65.7% with SF-539 CNS, 42% in the assay on UACC-257 melanoma and 14.1% in the assay on M14 melanoma.

Take `CC(C)C[C@H](C(=O)O)N(C)C(=O)[C@@H]1CCCN1C(=O)[C@H](C)OC(=O)[C@H](CCC(N)=O)NC(=O)[C@@H]1CCC(=O)N1`: the growth with DU-145 prostate is 106%; in the assay with K-562 leukemia, 93.2%; in the assay with MALME-3M melanoma, 109%; with MDA-MB-231 breast, 108%; in the assay with RXF 393 renal, 135%; in the assay on SF-268 CNS, 97.4%. Besides, the growth with SF-295 CNS is 93.7%; in the assay with SF-539 CNS, 97.7%; in the assay with UACC-257 melanoma, 95.2%; in the assay on M14 melanoma, 99.9%.

With `Cc1c(Br)cccc1NC(=O)c1sc2nc3c(cc2c1N)CN(Cc1ccccc1)CC3`, the growth in the assay on DU-145 prostate is 17.8%; with K-562 leukemia, 7.49% (active); in the assay with MALME-3M melanoma it was 32.8%; in the assay on MDA-MB-231 breast, 22.7%; in the assay on RXF 393 renal it was 6.25% (active); with SF-268 CNS, 31.7%. Further, the growth in the assay with SF-295 CNS is 18.8%; with SF-539 CNS, -4.32% (active); in the assay on UACC-257 melanoma it was 67.7%; in the assay with M14 melanoma, 0.627% (active).

`COc1cc(-c2csc(NC(=O)Nc3cc(Cl)cc(Cl)c3)n2)cc(OC)c1OC`: the growth with DU-145 prostate is -15.6% (active); in the assay with K-562 leukemia, 32.4%; with MALME-3M melanoma, -31.5% (active); with MDA-MB-231 breast, -14.5% (active); in the assay on RXF 393 renal it was 15.6%; in the assay on SF-268 CNS it was 27.7%. Also, the growth was -46.1% (active) with SF-295 CNS, 46.4% with SF-539 CNS, 56.7% in the assay on UACC-257 melanoma and -6.33% (active) in the assay with M14 melanoma.

For the compound `COc1ccc(-n2nc(C(=O)NCC(=O)O)nc2-c2ccccc2)cc1`, the growth is 111% in the assay with DU-145 prostate; 93.4% in the assay on K-562 leukemia; 92.4% with MALME-3M melanoma; 108% in the assay with MDA-MB-231 breast; 120% in the assay with RXF 393 renal; 99.3% with SF-268 CNS. The growth in the assay on SF-295 CNS is 107%; in the assay with SF-539 CNS, 97.2%; with UACC-257 melanoma, 97.1%; in the assay on M14 melanoma, 102%.

For `CC(C)(C)c1ccc2oc(=O)n(SC(Cl)(Cl)Cl)c2c1`, the growth is 111% with DU-145 prostate; 82.4% in the assay on K-562 leukemia; 109% with MALME-3M melanoma; 104% with MDA-MB-231 breast; 110% in the assay with RXF 393 renal; 98.2% in the assay with SF-268 CNS. In addition, the growth in the assay on SF-295 CNS was 97.1%; with SF-539 CNS it was 97.2%; in the assay with UACC-257 melanoma it was 111%; in the assay with M14 melanoma, 94.4%.

Regarding `OCCNc1nc(NCCO)nc(Nc2ccc(C3=NN(c4cc(Cl)cc(Cl)c4)C(c4ccc(Cl)cc4)C3)cc2)n1` (stereo not given), the growth with DU-145 prostate is 0.477% (active); in the assay on K-562 leukemia, 4.31% (active); in the assay with MALME-3M melanoma, -43.7% (active); in the assay on MDA-MB-231 breast, 7.31% (active); in the assay on RXF 393 renal, -57.8% (active); in the assay with SF-268 CNS it was 19.1%. The growth with SF-295 CNS was -68.3% (active); in the assay on SF-539 CNS, -45.2% (active); in the assay with UACC-257 melanoma it was 48.4%; in the assay on M14 melanoma it was 1.11% (active).

`O=C(CN1N=C(c2ccc(F)cc2)CCC1=O)Nc1nc2ccccc2s1`: the growth with DU-145 prostate is 84.6%; in the assay with K-562 leukemia, 30.1%; with MALME-3M melanoma, -70.4% (active); in the assay with MDA-MB-231 breast it was -85.5% (active); with RXF 393 renal, 45.8%; with SF-268 CNS it was 48%. The growth with SF-295 CNS was -46.9% (active); with SF-539 CNS it was -82.6% (active); in the assay on UACC-257 melanoma, 88.1%; in the assay with M14 melanoma it was 41.4%.

For `C=C(C)[C@@H]1CC[C@]2(C(N)=O)CC[C@]3(C)[C@H](CC[C@@H]4[C@@]5(C)CCCNC(C)(C)[C@@H]5CC[C@]43C)[C@@H]12`, the growth is 92.4% with DU-145 prostate; 7.26% (active) in the assay with K-562 leukemia; 75% in the assay with MALME-3M melanoma; 62.4% in the assay on MDA-MB-231 breast; 72.4% in the assay with RXF 393 renal; 85.8% in the assay with SF-268 CNS. In addition, the growth in the assay with SF-295 CNS is 80.9%; with SF-539 CNS, 65.4%; with UACC-257 melanoma it was 57.6%; in the assay with M14 melanoma it was 86.8%.

Take `Cc1ccccc1NC(=O)c1sc2nc(C)c(C(C)O)cc2c1N` (stereo not given): the growth in the assay with DU-145 prostate is 81.8%; with K-562 leukemia it was 14.4%; in the assay with MALME-3M melanoma it was 60.2%; with MDA-MB-231 breast it was 59.4%; with RXF 393 renal, 44.9%; in the assay with SF-268 CNS, 67.5%. Besides, the growth was 39.5% in the assay with SF-295 CNS, 31.7% in the assay with SF-539 CNS, 52.5% with UACC-257 melanoma and 24.7% in the assay with M14 melanoma.

`COc1ccc(/C=C/C(=O)Nc2ncnc3nc[nH]c23)cc1`: the growth in the assay on DU-145 prostate is 92.1%; with K-562 leukemia, 81.2%; in the assay with MALME-3M melanoma, 96.4%; in the assay with MDA-MB-231 breast, 109%; in the assay on RXF 393 renal, 95.4%; in the assay on SF-268 CNS, 93.5%. Moreover, the growth in the assay on SF-295 CNS was 107%; with SF-539 CNS, 100%; with UACC-257 melanoma, 100%; in the assay with M14 melanoma, 87.8%.

Take `COc1ccc2cc(/C=C3\N=C(c4cc(OC)c(OC)c(OC)c4)OC3=O)c(OC)nc2c1`: the growth in the assay with DU-145 prostate was 110%; with K-562 leukemia, 90.1%; in the assay on MALME-3M melanoma, 104%; in the assay with MDA-MB-231 breast, 91.5%; in the assay with RXF 393 renal, 119%; in the assay on SF-268 CNS, 98.2%. The growth with SF-295 CNS was 98.7%; in the assay on SF-539 CNS, 101%; with UACC-257 melanoma it was 95.5%; with M14 melanoma, 111%.

Turning to `O=C1CCC23OC(C(O)c4ccccc4N12)C1C(Br)=NOC13` (stereo not given), the growth in the assay with DU-145 prostate was 107%; in the assay on K-562 leukemia, 96.3%; in the assay on MALME-3M melanoma, 102%; in the assay on MDA-MB-231 breast, 105%; with RXF 393 renal, 114%; with SF-268 CNS it was 91.9%. Moreover, the growth with SF-295 CNS is 106%; with SF-539 CNS it was 93.3%; in the assay with UACC-257 melanoma, 98.1%; in the assay on M14 melanoma it was 104%.
